Each structure is given as a SMILES string. Out of some 1,200 compounds screened, about 10 (0.8%) were called active. A call without a number means that no potency is given here. Roughly 4% stayed inconclusive and do not appear here. Calls follow the shape of the dose curve; as a rule, active = well fitted inhibition curve with a large enough effect; inconclusive = small, poorly fitted or top-dose-only effect; inactive = no such curve, though single readings can be large or run the other way. The full list was thinned out, with actives kept by preference.
Potency is read from the fitted curve at half-maximal effect.

The assay can be described thus: qHTS Assay to Find Inhibitors of Chronic Active B-Cell Receptor Signaling: Hit Validation in OCI-Ly3 Assay. The following applies: OCI-Ly3 IkB-luciferase reporter, Chroma-Glo luminescence, 4 h; series mostly up to 46.1 µM. From the text: Diffuse large B-cell lymphoma (DLBCL) is the most common category of non-Hodgkin lymphoma, with ~20,000 new cases per year in the United States. DLBCL should be regarded as a collection of different neoplasms. Microarray gene expression analysis has defined two principal types of DLBCL, named for their similarity to normal B cell stages or activation states: a germinal center B-cell (GCB) type, and an activated B-cell (ABC) type. In ABC-DLBCL, a constitutive high-level activity of the NF-kappaB family of transcription factors has been observed (1) and NF-kappaB target genes are more highly expressed in ABC primary tumors than in GCB tumors. Functional studies have shown a constitutive high-level activity of the IkappaB (inhibitor of kappa-B) kinase (IKK) complex. […] Further analysis of DLBCL primary tumors for NF-kappaB target gene expression imply that although CARD11 is required for constitutive IKK activity in all ABC-DLBCL lines, mutations in CARD11 may be the root cause of IKK activation only in lines or tumors with such mutations. In other words, CARD11 mutations may explain NF-kappaB activation in only 10% of ABC-DLBCL cases. […] This process has been termed 'chronic active BCR signaling' (CABS). The goal of this screen is to find small-molecule inhibitors of the CABS pathway found in ABC-DLBCL lines using a cell-based assay that measures IkappaBalpa stability, which has already been extensively validated in the OCI-Ly3 line (PubChem AID:445; REF: 4). […] Hits from the primary screen were tested in this selectivity secondary assay. NIH Molecular Libraries Probe Production Network [MLPCN] NIH Chemical Genomics Center [NCGC] MLPCN Grant: R03 DA031086 PI Name: Dr. R. Eric Davis
Cells were seeded in 1536-well plates at 5000 cells/3ul in IMDM medium containing 0.5% FBS, w/o phenol red, L-glutamine, 25 mM HEPES, 3 mg/ml sodium bicarbonate. After centrifugation for 1 min. at 1000 rpm, 23 nl of compounds or DMSO were delivered to each well using a pin tool. Then 1ul 80ng/ml doxycycline was dispensed into white solid 1536-well plates and the plates were incubated at 37C/5% C02 in a cell incubator for 4 hrs. Then 4 ul Chroma-Glo luminescent substrate mix (Promega) was added to each well. The plate was incubated at R.T. for 10-15 min. The plates were measured on a ViewLux plate reader for green luminescence (540/20 nm filter) and red luminescence (618/8 nm filter). The green and red luminescent signals were corrected for red and green luminescence filter overlap using previously determined filter calibration constants (determined using the procedure outlined in the Promega Technical Manual). The %Activity was determined from the ratio of corrected green/red luminescent values. Green luminescent and ratio %Activity was determined by normalizing to the difference in signal between basal cells (0% Activity) and cells incubated with 10 uM of the proteasome inhibitor MG-132 (100% Activity). Red luminescent %Activity was normalized to the difference between red luminesence in basal cells (0%Activity) and zero luminescence (-100% Activity). Concentration-response curves were fitted to the signals arising from the green luminescence (I-kappa-B-alpha-luciferase fusion; IkB-luc) and the red luminescence (unfused luciferase; luc) as well as the calculated ratio. The concentration-effect curves were then classified based on curve quality (r2), response magnitude and degree of measured activity. Compounds were then categorized based on their concentration-response curves for all three datasets (Ikb-luc, luc and ratio).
Background: In qHTS, concentration-response curves come from the screen itself.
Regarding `CCN(CC)c1ccc(-c2nn3c(-c4ccccc4OC)nnc3s2)cc1`, the Potency result is “inactive”.

For `COc1ccccc1-c1cc(C(=O)NCCc2ccccc2)no1`, the Potency result was “inactive”. As to `COc1ccc(/C=C/C(=O)Nc2ccc(-n3nncc3-c3ccc(OC)c(OC)c3)cc2)cc1OC`, the Potency entry was “inactive”. On to `CCOc1ccc(N(CC(=O)Nc2ccccc2OC)S(=O)(=O)c2ccccc2)cc1`, for which the Potency entry is “inactive”. For `CCOC(=O)C1CCN(S(=O)(=O)c2c(Cl)ccc3nonc23)CC1`, the Potency result is “inactive”.

As for `Oc1ccc(-c2nnc(Nc3cccc(O)c3)c3ccccc23)cc1`, the Potency result is “inactive”. Consider `COc1cc(/C=C/c2ccc3cccc(O)c3n2)cc(Br)c1OC`, for which the Potency was 10.3 µM (active). For `O=C(Nc1ccc([N+](=O)[O-])cc1)Nc1ccon1`, the Potency entry is “inactive”. Next, `COc1ccc(OC)c(-c2cc(C(=O)Nc3c(C)nn(Cc4ccccc4)c3C)no2)c1`: “inactive”; `COc1ccc(C(=O)c2ccc(N(C)C)cc2)c2ccccc12`: “inactive”; `CCCCC[C@H](O)/C=C/[C@@H]1[C@@H](CCCCCCC(=O)O)[C@@H](O)C[C@H]1O`: “inactive”.

Turning to `Cc1ccc2nc(SCC(=O)Nc3cc(C(F)(F)F)ccc3N3CCOCC3)[nH]c2c1`, the Potency result is “inactive”. Turning to `CCN(CC)c1ccc2c(C)c(CO)c(=O)oc2c1`, the Potency result is “inactive”. As for `CCN(CC)S(=O)(=O)c1ccc2c(c1)c(=O)c(C(=O)NCCc1ccc(OC)c(OC)c1)cn2C`, the Potency entry is “inactive”. On to `COc1ccc(C(=O)/C=C/c2ccc(OC)c(Cn3nnc4ccccc43)c2)cc1`, for which the Potency was 16.4 µM (active).

Consider `COc1cccc(C2NC(=S)NC(C)=C2C(=O)c2ccccc2)c1OC` (configuration not stated), for which the Potency entry is “inactive”.

`CCOC(=S)SCC(=O)Nc1nc(-c2ccc(Br)cc2)cs1`: the Potency result was “inactive”. Turning to `COC(=O)[C@@H]1[C@@H](C#N)C2(c3ccccc3-c3ccccc32)N(c2ccc(Cl)cc2)N1C#N`, the Potency entry was “inactive”. Under `CCc1ccccc1NC(=S)N=Nc1c(O)n(C)c2ccc(S(=O)(=O)N3CCOCC3)cc12` stands “inactive”; under `CCCCOc1ccc(Br)cc1/C(C)=N/NC1=NCCN1`, “inactive”. Turning to `CC[C@]12c3[nH]c4cc(CCC(=O)N(C)C)ccc4c3CCN1C(=O)[C@@H](CC(=O)NCC13CC4CC(CC(C4)C1)C3)C[C@@H]2C(=O)N1CCN(C(=O)c2ccco2)CC1`, the Potency result is “inactive”.

Turning to `COc1ccc2c(c1)c(/C=N/Nc1nc3ccccc3[nH]1)c(C)n2C`, the Potency result was “inactive”. Under `COc1ccc(Nc2nc(-c3c(C)nc4ncccn34)cs2)cc1` stands “inactive”; under `Cc1ccccc1NC(=S)N=Nc1c(O)n(C)c2ccc(S(=O)(=O)N3CCOCC3)cc12`, “inactive”. Regarding `Cc1cccc(NS(=O)(=O)c2ccc(-c3cnc(C4CC4)o3)cc2)c1C`, the Potency entry is “inactive”. As for `O=C(/C=C/c1ccccc1Cl)c1cccnc1`, the Potency entry was “inactive”.

Consider `Cn1c(O)c(N=NC(=S)Nc2ccccc2F)c2cc(S(=O)(=O)N3CCOCC3)ccc21`, for which the Potency is 3.66 µM (active). For `CCCCC[C@H](O)/C=C/C1=C(CCCCCCC(=O)O)C(=O)CC1`, the Potency entry was “inactive”. Consider `COc1ccc(-c2cc(C(F)(F)F)n3nc(C(=O)NCCCn4ccnc4)cc3n2)cc1`, for which the Potency result is “inactive”. With `O=C(COc1ccc(C(=O)c2ccc(F)cc2)cc1)NCc1ccc(F)cc1`, the Potency result is “inactive”. For the compound `COc1ccc(NC(=O)C(=O)NCC2CCCN2S(=O)(=O)c2ccc(C)cc2)cc1` (configuration not stated), the Potency result is “inactive”.

As to `CC1=Nc2cc(C(=O)NCc3ccco3)ccc2Sc2ccc(C)cc21`, the Potency result was “inactive”. As for `CCc1nc2ccccc2c(C(=O)OCc2nc3ccccc3c(=O)[nH]2)c1C`, the Potency result is “inactive”. `COc1ccc(Nc2nc(N)nc(CCl)n2)cc1`: the Potency entry is “inactive”. With `S=c1nc2ccccc2c2nc(-c3ccccc3)[nH]n12`, the Potency entry was “inactive”.

Turning to `COc1cc(OC)cc(C(=O)NCC(=O)N2CC=C(c3ccccc3)CC2)c1`, the Potency result was “inactive”.

Turning to `CCCc1oc2ccc(NS(=O)(=O)c3ccc(OC)cc3)cc2c1C(=O)OCC`, the Potency result was “inactive”. Take `Cc1cccc(Cn2cc(/C=C/[N+](=O)[O-])c3ccccc32)c1`: the Potency result was “inactive”. As to `COc1ccc(OC)c(C2C3=C(COC3=O)Nc3cc4c(cc32)OCO4)c1` (configuration not stated), the Potency result was “inactive”.

For the compound `COc1cc2c(cc1OC)C(c1ccc(OC)c(OC)c1OC)CC(=O)N2` (configuration not stated), the Potency entry is “inactive”.

`S=c1nc2ccccc2c2nc(-c3ccccc3Br)[nH]n12`: the Potency result was “inactive”.

`Cc1nc(NC(=S)Nc2ccccc2)sc1C`: the Potency entry is “inactive”.

Source of the values: PubChem BioAssay AID651567 (National Center for Advancing Translational Sciences (NCATS), 2012).
